# Laboratory results published in publication PMC4336329 (PLoS ONE, 2015).
# The campaign covered roughly 310,000 compounds. About 14,000 (4.5%) showed an effect of 50% or more. Effects have a minus sign here. The list comes from a sample in which strong results are over-represented; it also holds similar structures and randomly drawn compounds.
# Target: human ether-à-go-go-related gene (hERG) potassium channel (human, UniProt Q12809)
# Assay: primary screen, population patch clamp on CHO cells stably expressing hERG; higher = less effect of the substance
# 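Note: peak tail current of the secondary pulse compared with the same well before compound.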
# Sequence of human ether-à-go-go-related gene (hERG) potassium channel (Q12809 whole entry, looked up): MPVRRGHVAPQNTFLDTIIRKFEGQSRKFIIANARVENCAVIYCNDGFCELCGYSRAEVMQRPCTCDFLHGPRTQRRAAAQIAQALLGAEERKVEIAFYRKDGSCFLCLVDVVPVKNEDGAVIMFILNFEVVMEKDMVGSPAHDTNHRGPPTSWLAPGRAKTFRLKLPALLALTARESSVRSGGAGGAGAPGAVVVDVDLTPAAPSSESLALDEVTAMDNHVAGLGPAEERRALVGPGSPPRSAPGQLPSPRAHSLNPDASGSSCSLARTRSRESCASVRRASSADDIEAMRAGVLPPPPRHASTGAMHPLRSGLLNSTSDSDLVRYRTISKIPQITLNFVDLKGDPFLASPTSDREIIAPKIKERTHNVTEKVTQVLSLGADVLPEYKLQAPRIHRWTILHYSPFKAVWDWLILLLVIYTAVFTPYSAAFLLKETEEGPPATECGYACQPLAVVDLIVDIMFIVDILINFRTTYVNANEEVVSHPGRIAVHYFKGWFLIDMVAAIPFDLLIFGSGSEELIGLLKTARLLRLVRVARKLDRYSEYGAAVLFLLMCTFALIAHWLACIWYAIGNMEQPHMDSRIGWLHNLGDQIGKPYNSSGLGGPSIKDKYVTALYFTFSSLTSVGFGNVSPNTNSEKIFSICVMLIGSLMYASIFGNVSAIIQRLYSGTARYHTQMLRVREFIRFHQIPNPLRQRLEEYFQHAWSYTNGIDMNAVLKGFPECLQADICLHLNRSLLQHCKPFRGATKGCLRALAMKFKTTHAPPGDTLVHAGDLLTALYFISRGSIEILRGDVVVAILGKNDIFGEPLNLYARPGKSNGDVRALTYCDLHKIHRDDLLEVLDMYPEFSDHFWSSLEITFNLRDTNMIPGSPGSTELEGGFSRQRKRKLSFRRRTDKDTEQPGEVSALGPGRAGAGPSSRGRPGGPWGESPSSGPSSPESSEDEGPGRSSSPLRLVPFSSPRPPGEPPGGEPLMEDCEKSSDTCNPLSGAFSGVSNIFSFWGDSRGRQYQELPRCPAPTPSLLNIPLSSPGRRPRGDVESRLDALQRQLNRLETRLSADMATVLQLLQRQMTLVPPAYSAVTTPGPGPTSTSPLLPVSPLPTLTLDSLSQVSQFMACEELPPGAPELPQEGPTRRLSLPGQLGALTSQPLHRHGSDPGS
row,SMILES,"hERG current change (%, negative = inhibition) at 10uM"
1,O=C(CN1CCN(Cc2ccccc2)CC1)N1CCCc2c1c(=O)oc1ccc(O)cc21,-14%
2,COc1ccc(C)cc1NC(=O)CCN1CCN(c2ccccc2F)CC1.Cl,-19.9%
3,CCN(CC(=O)Nc1cc(Cl)ccc1C)C(=O)c1cc([N+](=O)[O-])ccc1N1CCOCC1,-18.5%
4,CC(C)[C@H](NC(=O)OCc1ccccc1)C(=O)OCC(=O)Nc1ccc(N2CCOCC2)cc1,-15.1%
5,CC(=O)Nc1ccc(S(=O)(=O)NC(C)C(=O)NCCc2ccc(F)cc2)cc1 (centres unmarked),11.3%
6,Cl.O=C(CSc1nc2ccccc2[nH]1)N1CCN(C(=O)c2ccco2)CC1,-23.4%
7,CCCNC(=O)NC(C(=O)OC)C12CC3CC(CC(C3)C1)C2 (centres unmarked),-10.8%
8,COc1ccc(NC(=O)c2ccc3ncsc3c2)c2ccccc12,4.56%
9,O=C(COc1ccccc1)OCc1cc(-c2ccco2)on1,5.99%
10,CSc1ccc(C(=O)C2CCCN(Cc3cccc4nccnc34)C2)cc1 (centres unmarked),-82.8%
11,O=C(CN(c1cccc([N+](=O)[O-])c1)S(=O)(=O)c1ccccc1)NCc1ccccc1,-68.5%
12,CC1CC2(CC(C)(C(=O)CSc3nc4ccccc4s3)OC2=O)C(=O)O1 (centres unmarked),-1.16%
13,C=CCn1c(SCC(=O)N2CCN(c3ccccc3)CC2)nc2c([nH]c3ccccc32)c1=O,13.3%
14,COc1ccc(CN2CCC(C(=O)N3CCN(c4ccccc4F)CC3)CC2)cc1OC,-37%
15,O=C(CCCNC(=O)c1ccc(Cl)cc1)Nc1ccccc1F,7%
16,Br.CCc1ccc(C2=CSC3=NCCN23)cc1,-14.7%
17,CCn1c(SCC(N)=O)nc2sc3c(c2c1=O)CCCC3,1.24%
18,CC(C)Nc1oc(-c2cccc3ccccc23)nc1C#N,2.18%
19,CC(=O)c1ccc(N(CC(=O)NC2CCCCC2)C(=O)CNC(=O)c2ccco2)cc1,-7.74%
20,CNC(=O)Nc1cc(C(F)(F)F)cc(C(F)(F)F)c1,14.3%
21,CC1=C(C(=O)Nc2ccccn2)C(c2ccc(N(C)C)cc2)n2ncnc2N1 (centres unmarked),-62.7%

row,SMILES,"hERG current change (%, negative = inhibition) at 10uM"
1,CCCCn1c(=O)[nH]c(=O)c2c1nc(-c1ccccc1F)n2Cc1ccccc1OC,11.5%
2,COc1cc(NC(=O)c2ccc(C)cc2)ccc1NC(=O)c1cc2ccccc2o1,15.2%
3,Cc1ccccc1C(=O)N1CC(=O)Nc2ccc(F)cc2C1c1ccc(F)cc1 (centres unmarked),-16.1%
4,COc1ccc(CCNC(=O)c2c(O)c3ccccc3n(C)c2=O)cc1,-12.1%
5,COc1ccc(N(CC(=O)NC2CCCCC2)C(=O)CCCC(=O)Nc2ccccn2)cc1,-65.9%
6,COc1ccc(N(CC(=O)NCc2ccccc2OC)S(=O)(=O)c2ccccc2[N+](=O)[O-])c(OC)c1,3.17%
7,COc1ccc(CC(=O)Oc2ccc(C)cc2Br)cc1OC,3.25%
8,COc1ccccc1-c1nnc2sc(COc3ccc(F)cc3)nn12,-74%
9,Cc1ccc2c(c1)c1c(n2CC(O)CN2CCC(C)CC2)CCCC1 (centres unmarked),-58.1%
10,O=C(c1ccco1)N1CCN(c2ccc(Cl)cc2)CC1,-40.7%
11,O=C(/C=C/c1ccc(O)cc1)c1ccc(O)cc1O,9.4%
12,CN(Cc1ccc(F)cc1)C(=O)c1cccc(S(=O)(=O)N2CCN(c3ccccc3)CC2)c1,-19.9%
13,CCC(C(=O)OC(C)C(=O)Nc1ccc(Cl)cn1)c1ccccc1 (centres unmarked),0.842%
14,CC(C)CCN(C(=O)Nc1ccc(Cl)cc1)C1CCN(C(C)C)CC1,-72.1%
15,Cc1occc1-c1nnc(SCC(=O)Nc2nccs2)n1Cc1ccco1,-75.4%
16,CC1=Nc2ccccc2NC(=O)C1Sc1nnc(C)s1 (centres unmarked),-12.6%
17,COc1ccc(S(=O)(=O)CCC(=O)N2CCN(c3ccc(F)cc3)CC2)cc1,-59.7%
18,COC(=O)c1sccc1-n1cccc1C(=O)C(=O)N1CCCC1,14.3%
19,COc1ccc(N2CCN(C(=O)c3cc(C4CC4)nn3-c3ccccc3)CC2)cc1,-44.4%
20,Cn1c(=O)c2c(nc(Sc3ncccn3)n2Cc2ccccc2Cl)n(C)c1=O,-8.1%
21,CCn1cc(C(=O)O)c(=O)c2cnc(N3CCNCC3)nc21,-65.4%

row,SMILES,"hERG current change (%, negative = inhibition) at 10uM"
1,CC(=O)Nc1cccc(NC(=O)CSc2nccn2Cc2ccco2)c1,14%
2,O=C(O)c1cccc2c1/C(=N/Nc1ccc([N+](=O)[O-])cc1[N+](=O)[O-])c1ccccc1-2,19.7%
3,CCCCN(C)S(=O)(=O)c1cc(Br)cc2c1N(C(=O)C1CC1)CC2,-51.6%
4,COc1cc(OC)c(OC)cc1CN(C)CCc1ccccn1.O=C(O)C(=O)O,-11.2%
5,CN(Cc1ccccn1)C(=O)C1CCC(=O)N(CCc2ccc(Cl)cc2)C1 (centres unmarked),-53.1%
6,CCCn1c(N2CCN(CC(=O)Nc3ccc4c(c3)OCCO4)CC2)nc2ccccc21.Cl,-60.4%
7,COc1ccc([C@H]2CC(=O)C=C(c3cc(C(F)(F)F)cc(C(F)(F)F)c3)C2)cc1,4.42%
8,O=S(=O)(Nc1nc2ccccc2nc1NCC1CCCO1)c1ccccc1 (centres unmarked),2.43%
9,COc1ccccc1CNC(=O)c1cccc(N(C)C)c1,-2.52%
10,O=C(Cn1cnc([N+](=O)[O-])n1)NC1CC1,7.02%
11,Cc1ccc(C2NC(=O)c3c(sc(C)c3C)N2)c(O)c1 (centres unmarked),-3.45%
12,Cc1ccc(Oc2ccccc2/C=C2\SC(=O)N(C)C2=O)cc1,4.1%
13,O=C(NCCc1ccccc1F)C1CCC(=O)N(CCCN2CCCC2=O)C1 (centres unmarked),-7.84%
14,COc1ccccc1CNC(=O)CCc1nc2ccccc2c(=O)[nH]1,-1.26%
15,CN1C(C(=O)NCc2ccc(OC(F)(F)F)cc2)CC2Cn3c(nc4cc(Cl)c(Cl)cc43)C21 (centres unmarked),-77.9%
16,COc1cc(C(=S)N2CCC(Cc3ccccc3)CC2)ccc1OCC(N)=O,-46.8%
17,CCOc1ccc(N(CC)C(=O)CCS(=O)(=O)c2cccc3nonc23)cc1,-4.92%
18,O=C(NCCc1nccs1)C1CCC(=O)N(CCc2ccc(Cl)cc2)C1 (centres unmarked),-31.6%
19,CCOc1ccc(C(=O)Nc2ccc(N3CCN(C)CC3)cc2)cc1[N+](=O)[O-],-57.3%
20,O=c1c2ccccc2c(C=NCCCN2CCOCC2)c(O)n1Cc1ccccc1,-47.7%
